# Earlier results in PubChem BioAssay AID977611.
# Hit rate of the full screen: of about 3,900 compounds, about 3,900 (100%) were called active. No cut-off is given here; in the data, nearly all actives have Kd up to about 4200 µM. So high a share suggests a set chosen from earlier hits. Some of the results follow. Where a SMILES comes first, the peptide text is derived from it. Square brackets hold non-standard residues; d marks the D form. Residues, ends and D or L forms follow the SMILES beside them. Bridges are numbered along the chain shown (N, C = ends). Peptide text beside a SMILES is read from it. [ ]: non-standard residue; d: D form. Orn(CH(NH2)2) = NC(N)NCCC[C@H](N)C(=O)O
# Assay: PubChem AID 977611
# Conditions: PDB protein-ligand complexes, literature Kd
compound,measurement,setting,value
C[C@H](N)C(=O)N[C@@H](Cc1c[nH]c2ccccc12)C(=O)N[C@@H](CC(N)=O)C(=O)N[C@@H](CO)C(=O)O (H-AWNS-OH),Kd,"protein: mRNA-capping enzyme subunit alpha Pce1, PDB entry 4pz8",1.19 µM (active)
H-GWNSFQSS-OH,Kd,"protein: GAE domain of ADP-ribosylation factor-binding protein GGA1(GGA1-GAE), PDB entry 2dwx",180 µM (active)
N[C@@H](CC(=O)O)C(=O)N[C@@H](Cc1c[nH]c2ccccc12)C(=O)N[C@@H](CCC(=O)O)C(=O)N[C@@H](Cc1ccccc1)C(=O)O (H-DWEF-OH),Kd,"protein: human protein 25? (MO25?), PDB entry 1upk",0.4 µM (active)
CSCC[C@H](NC(=O)[C@H](CCCN=C(N)N)NC(=O)[C@H](CCCN=C(N)N)NC(=O)[C@H](Cc1ccccc1)NC(=O)[C@H](CO[P+](O)(O)O)NC(=O)[C@H](CCC(N)=O)NC(=O)[C@H](CCCN=C(N)N)NC(=O)[C@H](CC(C)C)NC(=O)[C@H](CO)NC(=O)[C@H](CCCCN)NC(=O)[C@@H](N)CCCCN)C(=O)N[C@@H](C)C(=O)O,Kd,"protein: Disks large homolog 4, Dlg GK, PDB entry 3wp1",14.1 µM (active)
CC(C)C[C@H](NC(=O)[C@H](CO)NC(=O)[C@H](CCCCN)NC(=O)[C@H](CCCCN)NC(=O)[C@H](CC(C)C)NC(=O)[C@H](CO[P+](O)(O)O)NC(=O)[C@H](CCCCN)NC(=O)[C@@H](NC(=O)[C@H](CCCN=C(N)N)NC(=O)[C@H](CO)NC(=O)[C@H](C)N)C(C)C)C(=O)N[C@@H](CCCN=C(N)N)C(=O)N[C@@H](CCC(N)=O)C(=O)N[C@@H](CO)C(=O)N[C@@H](Cc1ccccc1)C(=O)O,Kd,"protein: Disks large homolog 4, Dlg GK, PDB entry 3wp0",10.2 µM (active)
CC[C@H](C)[C@H](NC(=O)[C@@H](N)CC(=O)O)C(=O)N[C@@H](CC(=O)O)C(=O)N[C@H](C(=O)N[C@@H](CCSC)C(=O)NCC(=O)N[C@@H](CC(C)C)C(=O)O)C(C)C (H-DIDVMGL-OH),Kd,"protein: Rhodopsin, PDB entry 4pxf",800 µM (active)
H-AIIGLMVGGVV-OH,Kd,"protein: ponezumab Fab, PDB entry 3u0t",0.0003 µM (active)
CC(C)C[C@H](NC(=O)[C@@H](NC(=O)[C@@H]1CCCN1C(=O)[C@@H]1CCCN1C(=O)[C@@H]1CCCN1)[C@@H](C)O)C(=O)N1CCC[C@H]1C(=O)N[C@@H](CCCCN)C(=O)N1CCC[C@H]1C(=O)N[C@@H](C)C(=O)N[C@@H](C)C(=O)N1CCC[C@H]1C(=O)O (H-PPPTLPKPAAP-OH),Kd,"protein: Nebulette, PDB entry 4f14",12.9 µM (active)
H-PPPLPP-OH,Kd,"protein: WW domain of Formin-binding protein 11(FBP11), PDB entry 1ywi",371 µM (active)
CC(C)C[C@H](NC(=O)[C@@H]1CCCN1C(=O)[C@H](CCCNC(N)N)NC(=O)[C@@H]1CCCN1C(=O)[C@@H]1CCCN1)C(=O)N1CCC[C@H]1C(=O)N[C@H](C(=O)N[C@@H](C)C(=O)N1CCC[C@H]1C(=O)NCC(=O)N[C@@H](CO)C(=O)N[C@@H](CO)C(=O)N[C@@H](CCCCN)C(=O)N[C@H](C(=O)O)[C@@H](C)O)C(C)C (H-PP[Orn(CH(NH2)2)]PLPVAPGSSKT-OH),Kd,"protein: Fny(SH3 domain, 82 - 148), PDB entry 1azg",16 µM (active)
CC(C)C[C@@H](C=O)NC(=O)[C@H](CC(C)C)NC(=O)[C@@H]1CCCN1C(=O)[C@H](CCCCN)NC(=O)[C@@H]1CCCN1C(=O)[C@H](C)NC(=O)[C@@H](NC(=O)[C@@H]1CCCN1C(=O)[C@H](CCCNC(N)N)NC(=O)[C@@H]1CCCN1C(=O)[C@@H]1CCCN1C(=O)[C@@H]1CCCN1)[C@@H](C)O (H-PPP[Orn(CH(NH2)2)]PTAPKPLL-aldehyde),Kd,"protein: Mona/GadsSH3C, PDB entry 2w10",0.17 µM (active)
O=C(O)CNC(=O)[C@@H]1CCCN1C(=O)[C@@H]1CCCN1C(=O)CNC(=O)[C@@H]1CCCN1C(=O)[C@@H]1CCCN1C(=O)CNC(=O)[C@@H]1CCCN1C(=O)[C@@H]1CCCN1 (H-PPGPPGPPG-OH),Kd,"protein: PROLYL 4-HYDROXYLASE SUBUNIT ALPHA-1, PDB entry 4bt9",144 µM (active)
O=C(O)[C@@H]1CCCN1C(=O)[C@@H]1CCCN1C(=O)[C@@H]1CCCN1C(=O)[C@@H]1CCCN1C(=O)[C@@H]1CCCN1C(=O)[C@@H]1CCCN1C(=O)[C@@H]1CCCN1C(=O)[C@@H]1CCCN1C(=O)[C@@H]1CCCN1 (H-PPPPPPPPP-OH),Kd,"protein: PROLYL 4-HYDROXYLASE SUBUNIT ALPHA-1, PDB entry 4btb",9.8 µM (active)
COC(=O)c1cccc2[nH]ccc12,Kd,"protein: DNA REPAIR AND RECOMBINATION PROTEIN RADA, PDB entry 4b35",1300 µM (active)
CC1C(=O)OC2=C1C=COC2 (stereo not given),Kd,"protein: Hydrolase, alpha/beta fold family protein, PDB entry 4jym",9.05 µM (active)
C=C(C)/C=C/[C@H]1[C@@H](C)CCCC1(C)C,Kd,"protein: Cellular Retinal Binding Protein, PDB entry 4ciz",0.051 µM (active)
CC(C)C(=O)C[N+]1=C2N=C(N3CCOC[C@H]3C)CC(=O)N2CC[C@H]1C(F)(F)F,Kd,"protein: PHOSPHATIDYLINOSITOL 3-KINASE CATALYTIC SUBUNIT TYPE 3 Vsp34, PDB entry 4uwl",0.0027 µM (active)
Cn1cnc2nc(N)[nH]c(=O)c21,Kd,"protein: rRNA N-glycosidase, PDB entry 4i47",0.12 µM (active)
NCC(=O)NCC(=O)NCC(=O)N[C@@H](CO[P+](O)(O)O)C(=O)NCC(=O)NCC(=O)NCC(=O)O,Kd,"protein: 14-3-3 protein, PDB entry 1a37",0.12 µM (active)
OC[C@H]1O[C@@H](Sc2ccc3ccccc3c2)[C@H](O)[C@@H](O)[C@H]1O,Kd,"protein: PA-I GALACTOPHILIC LECTIN, PDB entry 4a6s",6.3 µM (active)
CC[C@H](C)[C@@H]1NC(=O)[C@H](CCCCN)NC(=O)[C@H](Cc2ccccc2)NC(=O)CNC(=O)[C@H](Cc2ccc(O)cc2)NC(=O)[C@H](CC(C)C)NC(=O)[C@H](CCCNC(N)N)NC(=O)[C@@H](NC(=O)CN)CSSC[C@@H](C(=O)NCC(=O)O)NC(=O)CNC(=O)[C@H](Cc2cnc[nH]2)NC1=O (H-GC[Orn(CH(NH2)2)]LYGFKIHGCG-OH; disulfide 2-12),Kd,"protein: Casein kinase II subunit alpha, PDB entry 4ib5",0.56 µM (active)
CC[C@H](C)[C@@H]1NC(=O)[C@H](Cc2cnc[nH]2)NC(=O)[C@H]([C@@H](C)CC)NC(=O)[C@H](CCCNC(N)N)NC(=O)[C@@H](N)CSSC[C@@H](C(=O)O)NC(=O)[C@H]([C@@H](C)O)NC(=O)[C@H](Cc2ccc(O)cc2)NC(=O)[C@H](Cc2ccccc2)NC(=O)[C@H](C)NC(=O)[C@H](CCCNC(N)N)NC(=O)CNC(=O)[C@@H]2CCCN2C(=O)CNC1=O,Kd,"protein: Fab mAb 447-52D Light Chain, PDB entry 4m1d",0.023 µM (active)
COc1cc2c(Nc3ccc(NC(=O)c4ccccc4)cc3)ncnc2cc1O,Kd,"protein: Bifunctional protein GlmU, PDB entry 4e1k",0.5 µM (active)
NC(N)NC[C@H]1Cc2ccccc2[C@@H]1NC(=O)C(=O)Nc1ccc(Cl)c(F)c1,Kd,"protein: HIV-1 glycoprotein, PDB entry 4i54",0.11 µM (active)
NCCCCCC(=O)N[C@H]1Cc2ccccc2[C@@H]1Cc1ccc2c(c1C(=O)O)OCO2,Kd,"protein: INTEGRASE, PDB entry 4cgi",752 µM (active)
same,Kd,"protein: INTEGRASE, PDB entry 4cgj",1460 µM (active)
O[P+](O)(O)O[P+](O)(O)O[P+](O)(O)O,Kd,"protein: DNA primase small subunit, PDB entry 4lil",12.5 µM (active)
same,Kd,"protein: Thiamine-triphosphatase, PDB entry 3tvl",100 µM (active)
C[C@@H](O)[C@H](NC(=O)[C@@H]1CCCN1C(=O)[C@H](CO[P+](O)(O)O)NC(=O)[C@@H](N)Cc1ccc(O)cc1)C(=O)N[C@@H](CO[P+](O)(O)O)C(=O)N1CCC[C@H]1C(=O)N[C@@H](CO)C(=O)N[C@@H](Cc1ccc(O)cc1)C(=O)N[C@H](C=O)CO[P+](O)(O)O,Kd,"protein: CTD INTERACTING DOMAIN of RNA processing factor SCAF8, PDB entry 3d9k",19 µM (active)
C[C@@H](O)[C@H](NC(=O)[C@@H]1CCCN1C(=O)[C@H](CO[P+](O)(O)O)NC(=O)[C@@H](N)Cc1ccc(O)cc1)C(=O)N[C@@H](CO)C(=O)N1CCC[C@H]1C(=O)N[C@@H](CO)C(=O)N[C@@H](Cc1ccc(O)cc1)C(=O)N[C@@H](CO[P+](O)(O)O)C(=O)N1CCC[C@H]1C=O,Kd,"protein: CTD INTERACTING DOMAIN of RNA processing factor SCAF8, PDB entry 3d9l",68 µM (active)
